# In the supplement of paper PMC3334620:
# The full ranking holds about 33,000 sequences; the median of “E-score (-0.5 to 0.5)” is about -0.012, and the highest 2% start at about 0.27. Only a selection was taken, and the highest values are over-represented in it overall.
# Target: T1, Vhr1 (UniProt P40522)
# T1 sequence: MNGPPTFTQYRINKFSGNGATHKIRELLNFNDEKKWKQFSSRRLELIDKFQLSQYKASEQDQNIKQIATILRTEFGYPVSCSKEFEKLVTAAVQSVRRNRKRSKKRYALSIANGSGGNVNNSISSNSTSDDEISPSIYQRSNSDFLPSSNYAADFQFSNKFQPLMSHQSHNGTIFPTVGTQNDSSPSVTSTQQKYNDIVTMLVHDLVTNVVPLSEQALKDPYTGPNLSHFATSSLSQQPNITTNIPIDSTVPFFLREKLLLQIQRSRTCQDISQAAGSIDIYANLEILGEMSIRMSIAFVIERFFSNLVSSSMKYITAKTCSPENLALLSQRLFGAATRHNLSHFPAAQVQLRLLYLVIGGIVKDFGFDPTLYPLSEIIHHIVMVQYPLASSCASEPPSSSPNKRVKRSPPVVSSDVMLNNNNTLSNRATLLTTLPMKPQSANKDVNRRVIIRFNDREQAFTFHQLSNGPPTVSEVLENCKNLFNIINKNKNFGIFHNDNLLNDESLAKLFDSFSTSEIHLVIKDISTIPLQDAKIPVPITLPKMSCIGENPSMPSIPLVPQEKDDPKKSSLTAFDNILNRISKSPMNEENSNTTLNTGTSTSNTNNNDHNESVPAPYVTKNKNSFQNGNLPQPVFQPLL
# Assay: PBM E-score (8-mer binding enrichment) (E-score (-0.5 to 0.5)); higher = stronger / more preferred TF binding
# Conditions: protein concentration: 200 nM; construct: GST-full length
# Description: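 Universal 'all 10-mer' protein binding microarrays (Agilent AMADID 015681) probed with GST-tagged S. cerevisiae TFs (full-length or DBD) made by in vitro transcription/translation (PURExpress), about 100-200 nM. Bound TF was detected with fluorescent anti-GST. Each ungapped 8-mer (which stands for itself and its reverse complement) is scored by the PBM enrichment score (E-score), a modified Wilcoxon-Mann-Whitney statistic from -0.5 to +0.5, computed with the Universal PBM Analysis Suite. Scale: above 0.35 generally sequence-specific binding.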
row,Sequence,PBM E-score
1,CTGACTGC,0.298
2,AAAAGAGG,-0.134
3,AACAGCTC,0.0178
4,GTCATCAC,0.229
5,CGTCGAAG,0.0798
6,GAGGAAGC,-0.151
7,ATTTCTGA,-0.152
8,ACACACAT,0.275
9,CAATTTTC,-0.0832
10,GGTTAGAC,-0.00016
11,CCAATACG,-0.209
12,ATTGAGAA,0.113
13,AAATGGAC,-0.0108
14,GTGGGACA,0.0875
15,GAGTCTGC,-0.0315
16,ATGGGCTC,0.272
17,AGGATTCA,-0.0305
18,CAACATGC,0.15
19,ACTGACCC,0.0589
20,ATGTGTGG,0.08
21,ACATTCAT,0.0173
22,AATTCGCG,-0.02
23,CAAGGGCG,-0.203
24,ATCCTACC,0.0595
25,GAAAGTCC,-0.317

row,Sequence,PBM E-score
1,CGTCACCC,-0.047
2,ATGATACC,0.124
3,ATCACAAC,0.00509
4,AGTGCGCA,0.112
5,CACACACG,0.272
6,AGGAGTTG,-0.00747
7,CATTCACC,0.0887
8,ATGTGCGC,-0.0331
9,AATATATA,0.157
10,GATGAGTA,0.382
11,GAGTTGGC,0.161
12,AGGACTAC,0.067
13,ACAGTTAA,0.0518
14,CGATACGA,-0.0911
15,CAGTCACC,0.307
16,CGACTCAA,0.386
17,CAATTCTG,-0.077
18,GATAATCC,-0.112
19,ATCATGAC,0.335
20,ACTGGCTG,0.0954
21,GTGGCTCA,0.277
22,GCAGCCGA,0.0559
23,AGCCTGAC,-0.0744
24,GTAGGCGA,0.097
25,ACTCTCAG,-0.0997

row,Sequence,PBM E-score
1,CGGATTCA,0.0469
2,TATCATCA,0.147
3,AACTGGGC,-0.165
4,AAGAGTGG,-0.0723
5,CCGGTCCG,0.112
6,CATGGGTA,0.27
7,ACGACTGG,0.0415
8,CGTCAGCA,-0.11
9,CCCGACCC,0.123
10,AGCCATGA,0.228
11,ACAGTACT,0.0536
12,AAAGGTTA,-0.357
13,GCTGCCAA,-0.0372
14,AACCTCAA,-0.195
15,AACGAAGG,-0.252
16,CTTGATTC,0.214
17,AGAATCAT,0.323
18,ATAGTCAC,0.41
19,AACTGAAT,0.00051
20,AATCATTA,0.222
21,ACTCACTG,0.265
22,GACTCCGC,0.38
23,GACGACTA,0.162
24,CTAGCGAC,-0.00899
25,ATGGGTCA,0.263

row,Sequence,PBM E-score
1,GATACATC,0.224
2,ATTGACTA,0.236
3,ACTGACAC,0.0369
4,GCGCGCAA,0.3
5,AGCGGGGA,-0.0182
6,CGAGTTCC,0.0292
7,AGTGACTA,0.367
8,ACATGTGA,0.0459
9,ATAATACG,0.0457
10,CAGTCGCC,0.147
11,CAGCTAGA,0.0392
12,ACATTGAC,0.0886
13,ATTCTTAC,-0.00122
14,CCTGAGGA,-0.0328
15,CATCCTCG,0.124
16,AATGACTA,0.353
17,AACTCCGA,0.115
18,AGTCTAAG,-0.0818
19,CGGGAGAC,-0.0366
20,AAGTGCGT,-0.0339
21,TAGCGCAA,-0.0984
22,ACCCACAC,0.185
23,GTGTATCA,0.275
24,CTGAGTTC,0.0461
25,CCCGAGTC,0.387

row,Sequence,PBM E-score
1,AGAGACTG,0.0515
2,CGTCGGCA,0.044
3,CAGTACTC,0.117
4,AAACCTAA,-0.0619
5,CACCCGCA,-0.0465
6,AGTCACCG,0.418
7,ATCCTCCC,-0.107
8,GAGCACTA,0.0167
9,ATTCAATA,-0.0197
10,CCACCAAA,0.0455
11,CCCAGGCA,0.0398
12,GTTAACGA,-0.043
13,ACTTTTAT,-0.304
14,CTAATGAG,0.0521
15,AGCTGACT,0.413
16,ATCAGTCA,0.306
17,ACGAGTCA,0.43
18,ATGACTAA,0.42
19,ACTATGTC,0.091
20,AGTGAGAC,0.0195
21,CTGACCCC,-0.0745
22,CTGCACAA,-0.0636
23,ACGACAAA,0.092
24,ATGGTTCG,0.224
25,ACCCGCCG,0.197

row,Sequence,PBM E-score
1,AGTCAGGG,0.356
2,GGACGCTA,-0.324
3,GACGACTC,0.358
4,ATATTTAG,-0.00388
5,CACTAACA,0.177
6,GCACCTGA,-0.00933
7,GCGACTAA,0.316
8,TGCACGCA,-0.0577
9,CGAACTAG,-0.0301
10,CCGGCCGC,-0.048
11,CTCGTGAA,0.0314
12,GCCTTCAC,-0.0812
13,CCCCATGC,-0.0398
14,AGGTGACT,0.425
15,AAAATCAT,0.151
16,AGGAACCT,-0.0548
17,CATTCAGC,-0.161
18,CGGACTCC,0.2
19,ACCCACCG,0.256
20,CGTCATAG,-0.155
21,GGTCATGA,0.239
22,GAGTCAGC,0.476
23,AACTCATA,0.141
24,GGCAGTCA,0.345
25,AACTATTG,0.13

row,Sequence,PBM E-score
1,CGTTGCGA,0.0286
2,CGCCCGAA,-0.0969
3,TATCATGA,0.189
4,CGGCTCGC,0.0809
5,CCTCATTC,-0.0181
6,GGGAGGAC,-0.0865
7,AGAGTCCC,-0.205
8,GACTCATC,0.452
9,GGTCAACC,0.0175
10,ATCAGAAC,0.0119
11,CGACTCAG,0.428
12,GAGTAACC,0.106
13,CTGAGTGC,0.0204
14,CACTCCGC,0.144
15,CAGAAATG,-0.168
16,GGATTTGA,-0.0695
17,ATTCACCG,0.159
18,AATAGTCG,0.148
19,CATGCATG,0.117
20,CCCGCGGC,0.272
21,CGACTCCA,0.4
22,ATGTAGTG,0.114
